Many of the other results were omitted from the sample, so hits are more common in it than they were.
KDM5B inhibitor = Primary screen for KDM5B Histone Demethylases FDH-coupled qHTS | Lysine-specific demethylase 5B (Homo sapiens), Q9UGL1 | KDM5B demethylase, FDH-coupled NADH fluorescence (FDH is formaldehyde dehydrogenase) | Potency, µM (top dose mostly 57.7 µM), most hits filed as inhibitors | 2.6% of 220,000 active | AID 1347165, 2019; active = well fitted inhibition curve with a large enough effect; note: 0% is about no effect; nearly all actives have a fitted effect of over 70% in size
Target sequence (Q9UGL1 whole entry, looked up): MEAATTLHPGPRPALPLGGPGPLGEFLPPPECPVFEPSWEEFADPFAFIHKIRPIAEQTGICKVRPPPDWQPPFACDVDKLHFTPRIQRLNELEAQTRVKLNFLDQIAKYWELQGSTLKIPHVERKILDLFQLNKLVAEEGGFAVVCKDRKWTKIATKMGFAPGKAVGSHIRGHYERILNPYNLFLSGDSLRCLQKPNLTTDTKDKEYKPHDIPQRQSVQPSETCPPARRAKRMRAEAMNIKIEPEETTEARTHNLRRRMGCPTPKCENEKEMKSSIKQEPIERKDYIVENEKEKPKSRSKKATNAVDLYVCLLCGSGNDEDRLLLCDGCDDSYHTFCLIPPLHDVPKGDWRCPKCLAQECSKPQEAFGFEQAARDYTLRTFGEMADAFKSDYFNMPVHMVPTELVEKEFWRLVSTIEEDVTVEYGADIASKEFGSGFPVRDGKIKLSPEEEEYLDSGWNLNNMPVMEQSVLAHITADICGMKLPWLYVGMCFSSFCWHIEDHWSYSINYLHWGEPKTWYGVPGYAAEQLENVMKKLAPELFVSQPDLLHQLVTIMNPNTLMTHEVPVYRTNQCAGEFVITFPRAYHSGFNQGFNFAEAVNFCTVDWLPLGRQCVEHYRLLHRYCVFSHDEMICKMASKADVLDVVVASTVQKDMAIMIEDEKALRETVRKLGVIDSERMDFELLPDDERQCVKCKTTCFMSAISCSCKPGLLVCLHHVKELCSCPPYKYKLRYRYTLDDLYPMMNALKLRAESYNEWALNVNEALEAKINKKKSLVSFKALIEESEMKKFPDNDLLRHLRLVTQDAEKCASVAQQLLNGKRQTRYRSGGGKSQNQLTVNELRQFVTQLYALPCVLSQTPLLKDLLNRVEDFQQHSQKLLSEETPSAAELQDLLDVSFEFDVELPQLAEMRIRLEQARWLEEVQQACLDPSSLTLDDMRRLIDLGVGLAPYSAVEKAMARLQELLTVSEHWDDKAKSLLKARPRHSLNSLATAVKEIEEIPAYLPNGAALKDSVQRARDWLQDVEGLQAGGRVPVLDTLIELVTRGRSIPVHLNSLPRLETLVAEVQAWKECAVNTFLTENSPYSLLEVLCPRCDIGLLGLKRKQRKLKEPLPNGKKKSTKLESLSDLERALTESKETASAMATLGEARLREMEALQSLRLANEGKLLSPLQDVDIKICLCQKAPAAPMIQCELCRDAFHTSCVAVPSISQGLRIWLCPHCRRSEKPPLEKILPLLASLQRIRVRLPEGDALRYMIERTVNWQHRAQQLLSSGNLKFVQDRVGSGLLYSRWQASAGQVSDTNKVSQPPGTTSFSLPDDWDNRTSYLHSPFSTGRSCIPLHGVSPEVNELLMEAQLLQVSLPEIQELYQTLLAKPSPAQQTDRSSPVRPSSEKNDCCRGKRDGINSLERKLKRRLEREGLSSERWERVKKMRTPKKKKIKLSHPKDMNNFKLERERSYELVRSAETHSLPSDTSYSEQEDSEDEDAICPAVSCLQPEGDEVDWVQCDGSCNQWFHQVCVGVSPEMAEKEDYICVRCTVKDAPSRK
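KDM5BΔAP (200 nM final) in 50 mM HEPES pH 7.5, 0.01% Tween-20 was preincubated 10 min at RT with compound over a concentration range. Substrate mix (H3K4me3 12.5 µM, α-KG 25 µM, Fe²⁺, ascorbate, NAD⁺, FDH) was added, and NADH fluorescence change over 30 min gave dose-response curves.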
The depositor's hits bear a star; i = inactive. Potency is the fitted concentration of half-maximal effect.

SMILES	KDM5B inhibitor
CCOCc1cccc(CN)c1	i
COc1cc(CC(=O)N2Cc3[nH]cnc3CC2C(=O)O)cc(OC)c1OC (stereo not drawn)	i
O=C(NCc1cccs1)c1cc(C2CC2)nc2onc(C3CCCNC3)c12 (stereo not drawn)	i
Cc1cccc(CNC(=O)c2csc(N3CCN(c4ccccc4)CC3)n2)c1	i
C#CCNC(=O)c1nc(-c2cccnc2)c2ccccn12	i
CCc1cccc2c(C3=NNC(=NC4CC4)SC3)c[nH]c12	i
O=C1CN(C(=O)CCC(=O)N2CCc3c(nc4cc(-c5ccccc5)[nH]n4c3=O)C2)c2ccccc2N1	28.2µM*
COc1ccccc1-c1ccnc(N[C@H]2CO[C@H]3[C@@H]2OC[C@@H]3NC(=O)N2CCOCC2)n1	25.1µM*
c1ccc(CNC2CCCCC2)cc1	i
CCn1nc(C(=O)Nc2nc(-c3ccc4c(c3)OCCO4)cs2)c2ccccc2c1=O	i
Cc1cccc(N2CCN(c3cc(C(=O)O)c4cc(NC(=O)c5ccccc5)ccc4n3)CC2)c1	i
c1ccc(C2CCN(c3ccc4nnc(-c5ccccn5)n4n3)CC2)cc1	i
Cc1cn2nc(C(=O)NCc3cccc(Cl)c3)cc2c(N2CCCC2)n1	25.1µM*
COc1ccc(-c2cc(N3CCC(NC(=O)COc4cccc(C)c4)CC3)n[nH]2)cc1	i
CCOC(=O)N1CCC(NC(=O)c2cnn3c(C)c(Cc4ccccc4)c(C)nc23)CC1	i
NC(=O)c1cnn(-c2ccccc2)c1NCc1ccncc1	i
CC(C)(C)c1cc(C(=O)NCc2ccc(F)cc2)nn2cccc12	i
CN(C)c1cc(=O)c2ccnc(-c3cccc(C(F)(F)F)c3)c2o1	i
O=C(NCC1Cn2cccc2CN1Cc1ccccc1)c1cncc(Br)c1 (stereo not drawn)	28.2µM*
O=C1CC2(CCN(C(=O)c3ccccc3F)CC2)Oc2ccccc21	25.1µM*
Cc1cn2nnc(C(=O)NCCC3=CCCCC3)c2c(=O)[nH]1	i
Cn1c(=O)c2sccc2n(CC(=O)NCC2CCCO2)c1=O (stereo not drawn)	i
CN1[C@@H](CCC(=O)N2CCN(c3ccccc3)CC2)CNC(=O)[C@@H]2[C@H]1CCN2Cc1csnn1	i
C=CCNC(=O)[C@@H]1Cc2cn(Cc3c(C)noc3C)c3cccc(c23)[C@H](CC(C)C)N1	28.2µM*
Cc1ccc(NC(=O)CN(C)C(=O)c2ccc3c(c2)nnn3C2CCCC2)cc1	i
SMILES	KDM5B inhibitor
COc1ccc([C@H]2C[C@@H](O)[C@@H](O)[C@@H]2NCc2cnn(C)c2)cc1	i
O=C(O)C1(c2cccc(Br)c2)CCC1	i
CCOCCCNC(=O)NCC1Cn2cccc2CN1Cc1ccccc1 (stereo not drawn)	28.2µM*
CCn1ccnc1C1CCN(c2nc3ccccc3o2)CC1	i
CN(CC1CCOC1)S(=O)(=O)c1ccc(F)c(F)c1 (stereo not drawn)	i
CC(C)c1ccc(CC(=O)N2CCCc3ncc(C(=O)Nc4ccccn4)cc32)cc1	i
Cc1noc(C)c1-c1cc2c(cc(C)n2CCN(C)C)c(-c2ccnn2C)n1	35.5µM*
COc1ccc(OC)c(CN2CCC(Cc3ccccc3)CC2)c1	i
CCN(Cc1nc2cc(OC)c(OC)cc2c(=O)[nH]1)C(=O)c1cccc(F)c1	i
c1cnc(-c2noc(-c3nc(-c4ccc5c(c4)OCO5)no3)n2)cn1	i
O=C(CCC1CCN(C(=O)c2ccccc2)CC1)NCCCN1CCCC1=O	i
C[S+](=O)([O-])c1ccc(-c2cc3c(ccn3Cc3ccncc3)c(N3CCOCC3)n2)cc1	25.1µM*
COc1cc(COc2cccc(C(C)=O)c2)c(OC)cc1Br	i
CN1CC(=O)N(C2CCC2)Cc2c1ncnc2N1CCC(O)CC1	i
CCC(=O)Nc1ccc2nc(SCc3ccc(F)cc3)sc2c1	i
O=C(Cc1c[nH]c2ccccc12)NCc1ccccc1OC(F)F	i
CC(C)CCNC(=O)CC(c1ccc(F)cc1)N1Cc2ccccc2C1=O (stereo not drawn)	i
O=C(Nc1cccc2c1CCCC2)N1CCCC(OCc2cccnc2)C1 (stereo not drawn)	i
CCc1ccc(NC(=O)NCc2nc(-c3ccccc3)oc2C)cc1	i
COc1cc(NC(=O)c2cc3n(n2)CC(c2ccc(Br)cc2)OC3)cc(OC)c1OC (stereo not drawn)	31.6µM*
CC(C)COc1ccc(C(=O)Nc2cccc3cccnc23)cc1	i
CC(C)c1noc([C@@H]2Cc3nc[nH]c3CN2Cc2ccc(F)cc2)n1	28.2µM*
N#Cc1ccccc1CN1CCc2cc(S(=O)(=O)N3CCOCC3)ccc21	i
O=C(Cn1nc2n(c1=O)CCCC2)Nc1ccc2c(c1)OCO2	i
Cc1nnc(-c2cc(-c3cccc(N(C)C)c3)ccn2)n1Cc1ccccc1	i
SMILES	KDM5B inhibitor
COc1ccc(CCNC(=O)c2ccccc2C(=O)NCCc2ccc(OC)cc2)cc1	i
O=C(NCc1ccc(Cl)cc1)c1ccn2nccc2c1	35.5µM*
COCC(=O)N[C@H]1C[C@H]2C(=O)Nc3ccccc3C(=O)N2C1	i
CCOc1cc(COC(=O)c2cccc(S(=O)(=O)N3CCCC3)c2)ccc1OC(F)F	i
Cc1ccccc1-c1cnc2[nH]cc(CC(=O)N3CCOCC3)c2c1	35.5µM*
c1ccc(Cc2nc(-c3ccc4c(c3)OCCCO4)cs2)cc1	i
COCCNC(=O)[C@@H]1C[C@@H](c2ccc(F)cc2)N([S+](=O)([O-])c2cccnc2)C1	35.5µM*
Cc1ccsc1-c1[nH]nc2ncc(-c3ccccc3F)nc12	i
O=C(NC1CCN(c2cc(-c3ccccc3)[nH]n2)C1)c1ccc(Br)cc1 (stereo not drawn)	i
Cc1cc(OCC(=O)OC(C)(C)C)c2c(-c3ccccc3)cc(=O)oc2c1	i
N#Cc1ccc(CNCc2ccc(CN3CCCC3)cc2)cc1	i
CC(C)(C)C(=O)NCCCNC(=O)c1cccs1	i
O=C(CSc1nc2ccccc2o1)OCC(=O)c1ccc(Br)cc1	i
CC(=O)N1CCOC2(CCN(C(=O)c3ccc(Cl)cc3)CC2)C1	i
CC(=O)Nc1ccc(C(=O)N2C3CCC2CN(Cc2cccnc2)C3)cc1	i
CCC(NC(=O)c1cc(OC)ccc1OC1CCN(C(C)=O)CC1)c1ccc(F)cc1 (stereo not drawn)	28.2µM*
COc1cc(CCC(=O)N[C@H](C2CCNCC2)C2CC(O)C2)ccc1C (stereo partly drawn)	i
O=C1NC2(CCN([S+](=O)([O-])c3cccc(C(F)(F)F)c3)C2)Oc2ccccc21 (stereo not drawn)	i
c1cc(-c2ccnc(NCC3(N4CCOCC4)CCCCC3)n2)ccn1	i
CC(=O)N[C@@H]1CN(Cc2ccc(C)cn2)C[C@H]1CO	i
COCCOc1ccc(C(=O)/C=C/c2ccc(OC)c(O)c2)cc1	i
O=C(Cc1ccc(F)cc1)NCCc1cnc[nH]1	i
O=C(Cn1nc2n(c1=O)CCCCC2)Nc1ccc2c(c1)OCO2	i
COc1ccc(-c2ccnc(N[C@H]3CO[C@H]4[C@@H]3OC[C@H]4OC(=O)Nc3cccc(C(F)(F)F)c3)n2)cc1	22.4µM*
COc1ccc(-c2ccnc3nc(C4CC4)nn23)cc1	15.8µM*
CCCN1CCN(C(=O)c2ccc3c(c2)n(Cc2ccc(F)cc2)c(=O)c2ccnn23)CC1	22.4µM*
O=c1cc(N2CCOCC2)oc2c(Nc3ccccc3)nccc12	i
CCN(CC)Cc1nc(C2(O)CCN(C(=O)CCc3ccccc3)CC2)cs1	i
COc1ccc(CC(=O)NC2CCN(c3nc4ncccc4o3)CC2)cc1	31.6µM*
CCC(C)c1ccc(NC(=O)Cc2cccs2)cc1 (stereo not drawn)	i
